The values that follow come from PubChem BioAssay (Tox21).

For experiment [1], the target named is Thyrotropin receptor (Homo sapiens) (UniProt P16473). The experiment is described as follows: qHTS assay to identify small molecule agonists of the thyroid stimulating hormone receptor (TSHR) signaling pathway (AID 1224843; calls by dose curve; further: nearly all actives have a fitted effect of over 45% in size; further: potency means the concentration at half of the fitted maximal effect). Summed up: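 Agonist-mode screen: TSHR HEK293 cells received test chemicals for half an hour at room temperature, then HTRF cAMP detection reagents for one hour prior to fluorescence measurement. Each chemical ran as a 15-concentration series, triplicated.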

A short description of experiment [2]: qHTS assay to identify small molecule agonists of the hypoxia (HIF-1) signaling pathway - cell viability counter screen (AID 1224844; calls by dose curve; further: nearly all actives have a fitted effect of over 50% in size). Summed up: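 CellTiter-Glo luminescence read-out, 30 min RT, taken in the same wells as the beta-lactamase HRE reporter assay; HRE-bla ME-180 cells, 0.5% dialyzed FBS, 17 hr compound treatment at 37C, 5% CO2.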
(In general: qHTS replaces the single test concentration by a dilution series.)

Experiment [3] can be described thus: qHTS assay to identify small molecule agonists of H2AX (AID 1224845; active means well fitted activation curve with a large enough effect in the signal ratio in the repeat runs, not every such curve was filed as active; the % refers to the signal ratio). Summed up: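 Wild-type CHO-K1 cells, plated overnight, exposed 3hr at 37C to 15 concentrations (0.76% DMSO final). Lysed, then HTRF anti-pH2AX (S139) cryptate and anti-H2AX-d2 antibodies, 24 hr room temperature; 665/620 nm emission read.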
Experiment [4] can be described thus: qHTS assay to identify small molecule agonists of the hypoxia (HIF-1) signaling pathway (AID 1224846; active means well fitted activation curve with a large enough effect in the signal ratio in the repeat runs, not every such curve was filed as active; the % refers to the signal ratio). Summed up:
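Beta-lactamase FRET read-out (CCF4-AM substrate) from ME-180 cells carrying an HRE-driven bla reporter, after 17 hrs compound exposure at 37C/5% CO2. Cells were seeded at 2,000 per well in 0.5% dialyzed FBS medium and preincubated 5 hrs.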

Experiment [5] in a line: qHTS assay to identify small molecule agonists of H2AX - cell viability counter screen (AID 1224847; calls by dose curve; further: top concentration of the series differs between compounds; nearly all actives have a fitted effect of over 30% in size). Summed up:
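For this counter screen, overnight-attached CHO-K1 cells received test compounds (15 concentrations, 0.76% DMSO final); 3 hr later at 37C, CellTiter-Glo reagent was added and luminescence recorded after 30 min at room temperature.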

Experiment [6] is described as follows: qHTS RealTime-Glo MT Cell Viability Assay in HepG2 cells - 24 hour (AID 1224867). Further: nearly all actives have a fitted effect of over 50% in size. Summed up: (§1)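 Compound treatment began 5 h after plating HepG2 cells (600/well) with NanoLuc luciferase and prosubstrate. Plates stayed at 37 C for 40 h; luminescence was captured at six time points, 0 h through 40 h.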
Experiment [7] is described as follows: qHTS RealTime-Glo MT Cell Viability Assay in HEK293 cells - 32 hour (AID 1224868). Further: nearly all actives have a fitted effect of over 50% in size. Further: potency means the concentration at half of the fitted maximal effect. Summed up:
(§2)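 Quantitative high-throughput screen of the Tox21 10K library in HEK293: cells and RealTime-Glo reagents plated together, compound added at 5 h, luminescence monitored through 40 h at 37 C.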

Experiment [8] can be described thus: A CellTox Green Cytotoxicity Assay to monitor cytotoxicity in HEK293 cells - 0 hour (AID 1224869). Further: nearly all actives have a fitted effect of over 50% in size. Summed up: (§3)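 Read-out: fluorescence of a cell-impermeant cyanine dye staining DNA of dead cells, proportional to cytotoxicity. HEK293, 600 cells/well with reagent, compound (23 nL DMSO) added after 5 h; reads at 0, 8, 16, 24, 32, 40 h.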
Experiment [9] is described as follows: qHTS RealTime-Glo MT Cell Viability Assay in HepG2 cells - 40 hour (AID 1224870). Further: nearly all actives have a fitted effect of over 50% in size. Summed up:
(§4)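 HepG2 cells (600/well) mixed with RealTime-Glo MT reagent, settled 5 h at 37 C/5% CO2 before compound addition. Nonlytic NanoLuc luminescence from viable-cell prosubstrate reduction read repeatedly during 40 h treatment at 37 C.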

A short description of experiment [10]: A CellTox Green Cytotoxicity Assay to monitor cytotoxicity in HEK293 cells - 40 hour (AID 1224871). Further: nearly all actives have a fitted effect of over 45% in size. Summed up: as §3
Experiment [11] can be described thus: qHTS RealTime-Glo MT Cell Viability Assay in HEK293 cells - 16 hour (AID 1224872). Further: nearly all actives have a fitted effect of over 50% in size. Further: potency means the concentration at half of the fitted maximal effect. Summed up:
as §2

The nature of experiment [12]: qHTS RealTime-Glo MT Cell Viability Assay in HepG2 cells - 8 hour (AID 1224873). Further: nearly all actives have a fitted effect of over 55% in size. Summed up: as §4
Experiment [13] in a line: qHTS RealTime-Glo MT Cell Viability Assay in HEK293 cells - 40 hour (AID 1224874). Further: nearly all actives have a fitted effect of over 50% in size. Further: potency means the concentration at half of the fitted maximal effect. The following applies: RealTime-Glo luminescence; max response: active compounds read low. Summed up:
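Luminescence readout at each listed time point; HEK293, 600 cells/well, RealTime-Glo MT reagent added with cells; compounds pinned (23 nL in DMSO) after 5 h at 37 C; continuous culture at 37 C.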

Experiment [14] in a line: A CellTox Green Cytotoxicity Assay to monitor cytotoxicity in HEK293 cells - 24 hour (AID 1224875). Further: series mostly up to about 77 µM; nearly all actives have a fitted effect of over 45% in size. Summed up: as §3
Experiment [15] can be described thus: A CellTox Green Cytotoxicity Assay to monitor cytotoxicity in HepG2 cells - 16 hour (AID 1224876). Further: nearly all actives have a fitted effect of over 45% in size. Summed up:
(§5)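 HepG2, 600 cells/well premixed w/ CellTox Green; 5 h settle, 37 C/5% CO2; pintool cpd add (DMSO); 37 C, 40 h; fluorescence read at 0, 8, 16, 24, 32, 40 h.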

Experiment [16] in a line: qHTS RealTime-Glo MT Cell Viability Assay in HepG2 cells - 32 hour (AID 1224877). Further: nearly all actives have a fitted effect of over 55% in size. Summed up: as §1
Experiment [17] is described as follows: A CellTox Green Cytotoxicity Assay to monitor cytotoxicity in HepG2 cells - 24 hour (AID 1224878). Further: nearly all actives have a fitted effect of over 45% in size. Summed up: as §5
Experiment [18] in a line: A CellTox Green Cytotoxicity Assay to monitor cytotoxicity in HepG2 cells - 40 hour (AID 1224879). Further: nearly all actives have a fitted effect of over 40% in size. Summed up:
as §5

The structures appear in SMILES notation. Unmarked numbers belong to inactive results. Results filed as inconclusive are left out. Active and inactive are the calls of the source. Unless noted, the call rests on the fitted dose curve; in most records, active means well fitted curve in the direction sought with a large enough effect in the repeat runs; inconclusive means weak or mixed curves; inactive means no such curve, though single readings can be large; an effect the other way counts as inactive or inconclusive.
On the % scale 0 is the no-effect control and ±100 the full control effect.

Thyrotropin receptor (Homo sapiens), sequence (P16473 whole entry, looked up): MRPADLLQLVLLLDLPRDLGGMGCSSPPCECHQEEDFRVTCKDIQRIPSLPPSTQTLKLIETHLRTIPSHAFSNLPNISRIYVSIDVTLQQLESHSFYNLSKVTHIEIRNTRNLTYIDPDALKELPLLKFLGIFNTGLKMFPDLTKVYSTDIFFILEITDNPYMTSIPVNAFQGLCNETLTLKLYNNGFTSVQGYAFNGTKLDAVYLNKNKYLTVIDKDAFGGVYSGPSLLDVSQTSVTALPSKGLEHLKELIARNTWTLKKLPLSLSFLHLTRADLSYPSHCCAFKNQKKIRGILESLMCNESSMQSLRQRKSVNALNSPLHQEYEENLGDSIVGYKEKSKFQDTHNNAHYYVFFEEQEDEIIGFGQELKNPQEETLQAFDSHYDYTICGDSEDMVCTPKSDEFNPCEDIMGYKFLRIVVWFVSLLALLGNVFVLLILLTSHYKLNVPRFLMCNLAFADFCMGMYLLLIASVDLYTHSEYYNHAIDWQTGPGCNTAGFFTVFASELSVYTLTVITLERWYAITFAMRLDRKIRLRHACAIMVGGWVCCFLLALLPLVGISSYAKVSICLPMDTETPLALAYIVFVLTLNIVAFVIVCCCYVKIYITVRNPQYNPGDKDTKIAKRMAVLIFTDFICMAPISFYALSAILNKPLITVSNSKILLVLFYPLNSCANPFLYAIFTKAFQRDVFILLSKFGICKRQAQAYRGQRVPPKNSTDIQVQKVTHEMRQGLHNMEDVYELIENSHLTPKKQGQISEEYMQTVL

Consider `CN(CCOc1ccc(NS(C)(=O)=O)cc1)CCc1ccc(NS(C)(=O)=O)cc1`, for which the Potency entry in experiment [1], in [5], in [7], in experiment [10], in [11] and in [18] was “inactive” each time. Further, the result in [2], in [3], in [4], in experiment [6], in experiment [8] and in [9] was inactive. Moreover, the call in experiment [12], in experiment [14], in experiment [15], in experiment [16] and in experiment [17] was inactive. The max response in experiment [13] is -0.0536%.
With `CCOC(=O)[C@H](CCc1ccccc1)N[C@@H](C)C(=O)N1C(=O)N(C)C[C@H]1C(=O)O`, the Potency entry in experiment [1], in [5], in experiment [7], in experiment [10], in experiment [11] and in experiment [18] was “inactive” in each case. The result in experiment [2], in experiment [3], in experiment [4], in [8], in [9] and in [12] was inactive. The compound was called inactive in [14], in [15], in experiment [16] and in experiment [17]. In addition, the max response in experiment [13] was 1.75%.
For `O=C(/N=N/C(=O)OCc1ccccc1)OCc1ccccc1`, the Potency in experiment [1] was 24.3 µM (active). Moreover, the result in experiment [2], in [3], in experiment [4], in experiment [8], in experiment [9] and in [14] was inactive. Besides, the outcome in experiment [15], in experiment [16] and in experiment [17] was inactive. The Potency entry in experiment [5], in experiment [7], in experiment [10], in experiment [11] and in experiment [18] was “inactive” throughout. In addition, in experiment [13], the max response is -13.7%.
Consider `O=C1CC(c2ccc(Cl)cc2)CC(=O)N1`, for which the Potency entry in experiment [1], in experiment [5], in experiment [7], in [10], in [11] and in experiment [18] was “inactive” each time. For the same compound, the outcome in experiment [2], in experiment [3], in experiment [4], in experiment [6], in experiment [8] and in experiment [12] was inactive. Moreover, the compound was called inactive in experiment [14], in experiment [15], in experiment [16] and in experiment [17]. Besides, in experiment [13], the max response was -1.95%.
`CC(C)=O`: the Potency entry in experiment [1], in experiment [5], in [7], in experiment [11] and in experiment [18] was “inactive” in each case. The compound was called inactive in [2], in [3], in [4], in experiment [8], in experiment [9] and in experiment [12]. The call in experiment [14], in [15] and in experiment [17] was inactive. Moreover, the max response in experiment [13] is 0.384%.
`CC(N)C(=O)OC(C)(C)Cc1ccc(Cl)cc1` (stereo not given): the Potency result in experiment [1], in [5], in experiment [7], in [10], in experiment [11] and in experiment [18] was “inactive” throughout. Further, the outcome in experiment [2], in experiment [3], in [4], in [8], in [9] and in experiment [12] was inactive. Also, the compound was classed as inactive in [14], in experiment [15], in experiment [16] and in [17]. The max response in experiment [13] is -11.9%.
Consider `O=C(O)c1ccc(Cl)cc1Cl`, for which the Potency result in [1], in [5], in [7], in experiment [10], in experiment [11] and in experiment [18] was “inactive” throughout. Further, the result in experiment [2], in [3], in experiment [4], in [6], in [8] and in experiment [9] was inactive. In addition, the compound was classed as inactive in [12], in experiment [14], in experiment [15], in experiment [16] and in experiment [17]. Also, the max response in experiment [13] is 7.46%.
Take `CCOCCOC(=O)/C=C/c1ccc(OC)cc1`: the Potency entry in experiment [1], in [5], in [7], in [10], in experiment [11] and in [18] was “inactive” each time. Also, the result in [2], in [3], in [4], in [6], in experiment [8] and in experiment [12] was inactive. The call in experiment [14], in experiment [15], in experiment [16] and in experiment [17] was inactive. In addition, the max response in experiment [13] was 4.37%.
Regarding `O=C(NCCc1c[nH]c2ccccc12)c1cccnc1`, the Potency result in experiment [1], in experiment [5], in experiment [7], in experiment [10], in experiment [11] and in experiment [18] was “inactive” throughout. In addition, the compound was called inactive in experiment [2], in [3], in experiment [4], in [6], in experiment [8] and in experiment [9]. The compound was called inactive in [12], in [14], in experiment [15], in experiment [16] and in [17]. In experiment [13], the max response is -11.8%.
Turning to `O=C(OCC(O)CO)c1ccccc1Nc1ccnc2c(C(F)(F)F)cccc12` (stereo not given), the Potency result in experiment [1], in experiment [5], in [10] and in experiment [18] was “inactive” throughout. Moreover, the compound was called inactive in [2], in experiment [3], in experiment [4], in [8], in experiment [9] and in [12]. The compound was classed as inactive in experiment [14], in [15] and in [17]. Also, the Potency in experiment [7] is 4.25 µM (active); in experiment [11], 5.35 µM (active); in experiment [13] it was 3.79 µM (active).
Turning to `COCCOCCOCCOCCO`, the Potency entry in experiment [1], in experiment [5], in experiment [7], in experiment [10], in experiment [11] and in experiment [18] was “inactive” throughout. The result in [2], in [3], in experiment [4], in [6], in experiment [8] and in experiment [12] was inactive. The outcome in experiment [14], in experiment [15] and in [16] was inactive. Moreover, in experiment [13], the max response is 4.56%.
Regarding `CC(S)C(=O)NCC(=O)O` (stereo not given), the Potency result in experiment [1], in experiment [5], in experiment [7], in experiment [11] and in experiment [18] was “inactive” each time. Further, the compound was called inactive in experiment [2], in [3], in [4], in experiment [6], in experiment [9] and in [12]. For the same compound, the compound was called inactive in experiment [15], in experiment [16] and in experiment [17]. Further, in experiment [13], the max response is 11.2%.
Consider `CC(=O)Nc1ccc(S(=O)(=O)Nc2ccc([N+](=O)[O-])cc2)cc1`, for which the Potency result in experiment [1], in experiment [5], in [7], in [10], in [11] and in [18] was “inactive” in each case. For the same compound, the result in experiment [2], in experiment [3], in [4], in experiment [6], in [8] and in experiment [9] was inactive. For the same compound, the result in [12], in experiment [14], in experiment [15] and in experiment [16] was inactive. Further, the max response in experiment [13] is -8.9%.
As to `CCCOC(=O)C(C)O` (stereo not given), the Potency entry in [1], in experiment [5], in experiment [7], in experiment [11] and in experiment [18] was “inactive” throughout. For the same compound, the call in experiment [2], in experiment [3], in experiment [4], in [8], in experiment [9] and in experiment [12] was inactive. Also, the call in experiment [14], in experiment [15] and in experiment [16] was inactive. The max response in [13] is -7.32%.
Regarding `C=CCCCCCCCCCCCC`, the Potency result in experiment [1], in experiment [5], in experiment [7], in [10], in [11] and in [18] was “inactive” each time. The outcome in experiment [2], in [3], in [4], in experiment [6], in [8] and in experiment [9] was inactive. The outcome in experiment [12], in [14], in [15], in [16] and in experiment [17] was inactive. In addition, in [13], the max response is -0.0097%.
